Hits are enriched below; roughly 9.2% of the tested compounds scored in any of these assays.
ELG1 DNA repair = ELG1-dependent DNA repair inhibition; HEK293T ELG1-luciferase reporter, luminescence, 16 h; DNA damage induced by 5-fluorouridine; Potency, µM (highest dose often 46.1 µM), for the others: at the highest dose activity change, negative = inhibition, most hits filed as inhibitors; 330,000 compounds, 2.3% hits; AID 504467; also: % is scaled to controls: 0 for no effect and ±100 for the full control effect; nearly all actives have a fitted effect of over 55% in size
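Reporter activity after DNA damage by 5-fluorouridine is monitored. Compound-treated cells incubate 16 hr at 37 °C, then ONE-Glo is added for 30 min before luminescence reading.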
SMN2 splice enh = SMN2 splice variant enhancement. HEK293 SMN2-luciferase splicing reporter, luminescence, 30-36 h. Potency, µM (doses to about 46.1 µM), for the others: at the highest dose activity change, positive = activation, hits mostly activators. 210,000 compounds, 2.8% hits; also: % of control where 0% means no effect; nearly all actives have a fitted effect of over 55% in size
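qHTS luciferase splicing reporter: luminescence rises when SMN2 exon 7 is included in transfected HEK293 cells. Compound exposure lasted 30-36 h at 37C, with 4.5 mM final sodium butyrate as control, followed by a ONE-Glo read.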
FLuc modulator = inhibits or activates purified firefly luciferase, miR-21 counter-screen; purified FLuc, Km substrates, luminescence inhibition; 360,000 compounds, 6.9% hits; Potency, µM (doses to about 57.5 µM), for inactives: at the highest dose activity change, negative = inhibition, hits mostly inhibitors; P08659;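 also: plate controls were vehicle for no effect and reference inhibitor for full effect; nearly all actives have a fitted effect of over 55% in size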
Target sequence (P08659 whole entry, looked up): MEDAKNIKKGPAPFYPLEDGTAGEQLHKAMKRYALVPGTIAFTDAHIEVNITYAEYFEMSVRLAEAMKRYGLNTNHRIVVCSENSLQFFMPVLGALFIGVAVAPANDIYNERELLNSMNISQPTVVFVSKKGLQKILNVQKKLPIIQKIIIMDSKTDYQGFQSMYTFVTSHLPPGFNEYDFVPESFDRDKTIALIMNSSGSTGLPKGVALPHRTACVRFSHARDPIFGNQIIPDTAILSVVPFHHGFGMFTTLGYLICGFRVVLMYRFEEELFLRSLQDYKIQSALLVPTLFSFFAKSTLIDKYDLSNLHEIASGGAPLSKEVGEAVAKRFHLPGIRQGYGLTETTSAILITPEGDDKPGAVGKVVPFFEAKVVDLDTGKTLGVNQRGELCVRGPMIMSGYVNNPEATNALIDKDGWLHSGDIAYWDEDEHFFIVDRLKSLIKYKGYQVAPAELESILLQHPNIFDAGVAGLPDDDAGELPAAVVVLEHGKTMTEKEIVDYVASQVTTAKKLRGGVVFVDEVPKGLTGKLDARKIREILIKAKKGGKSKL
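Purified P. pyralis luciferase, 10 nM final, with Km-level 10 uM D-luciferin and 10 uM ATP in 50 mM Tris acetate pH 7.5, 10 mM Mg acetate, 0.01% Tween-20, 0.05% BSA; 6-point qHTS titration about 60 µM downward; luminescence read.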
NPC1 prom act = activators of NPC1 promoter | Huh7 NPC1 promoter luciferase reporter, 24 h | Potency, µM (series often up to 9.22 µM), without a hit: at the highest dose activation, actives largely listed as activators | 320,000 compounds, 2.4% hits; also: % of control where 0% means no effect; nearly all actives have a fitted effect of over 60% in size
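Compounds in DMSO were transferred onto Huh7 NPC1-luciferase reporter cells pre-incubated 2 h; after 24 h at 37 °C, Amplite reagent was dispensed and luminescence recorded 10 min later.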
ELG1 genotoxic = induces genotoxicity in HEK293T cells with luciferase-tagged ELG1; HEK293T ELG1-luciferase reporter, luminescence, 16 h; Potency, µM (highest dose often 46 µM), for the others: at the highest dose activity change, positive = activation, actives largely listed as activators; 330,000 compounds, 1.3% hits; AID 504466; also: % of control where 0% means no effect; nearly all actives have a fitted effect of over 60% in size
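Luminescence read-out: rising ELG1-luciferase signal, reflecting elevated ELG1 protein under genetic stress, flags genotoxic compounds. Cells were treated for 16 hr at 37 °C before ONE-Glo detection.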
Rab9 prom act = activates the Rab9 promoter | 320,000 compounds, 2.8% hits | Potency, µM (titrated, usually from 9.22 µM), for inactives: at the highest dose activation, negative = inhibition, hits mostly activators | Huh7 Rab9 promoter-luciferase reporter, luminescence, 24 h; also: % of control where 0% means no effect; nearly all actives have a fitted effect of over 60% in size
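Steps: seed 1500 Huh7 Rab9-luc cells per well, rest 2 h at 37 °C; add compound in DMSO; incubate 24 h; add luciferase reagent, 10 min ambient; read luminescence.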
* hit, by the source's call; u = inconclusive; x = no result shown; [ ] = dose if it differs, or a comment. Calls follow the shape of the dose curve; as a rule, active = well fitted curve in the direction sought with a large enough effect; inconclusive = small, poorly fitted or top-dose-only effect, or another doubt; inactive = no such curve, though single readings can be large; an effect the other way counts as inactive or inconclusive. Potency is read from the fitted curve at half-maximal effect.

SMILES	ELG1 DNA repair	SMN2 splice enh	FLuc modulator	NPC1 prom act	ELG1 genotoxic	Rab9 prom act
CC(C)N1CN=C(Nc2nc3ccccc3o2)NC1	u	u	u	17.4%	-9.2%	u
CCCCOc1nnc(-c2ccc(OCC)cc2)c2ccccc12	x	1.4%	u	x	x	x
Cc1ccc2c(c1)Oc1ccc(NC(=O)CCl)cc1C(=O)N2	u	-64.1%	-3.9%	-19.2%	6.4%	-38.8%
O=C(COc1cc(Cl)c(Cl)cc1Cl)Nc1cccc(O)c1	u	x	1.07µM*	-1.3%	u	-2.6%
Cc1cccc(OCCN2C(=O)c3ccccc3C2=O)c1	u	19.0%	23.9µM*	26.7%	u	3.55µM*
Cc1nc(CC(=O)Nc2cc(Cl)ccc2C)cs1	x	-1.8%	-7.0%	x	x	x
COCCn1c(/C=C/c2ccccc2)nc2ccccc21	u	11.2µM*	1.69µM*	2.24µM*	u	2µM*
Cc1cccn2c(=O)c3cc(C(=O)N(Cc4ccccc4)C(C)C)sc3nc12	x	u	-1.1%	x	x	x
O=C(c1[nH]nc2c1CCc1ccccc1-2)N1CCN(Cc2ccc3c(c2)OCO3)CC1	9.2µM*	x	12.3%	-9.9%	-5.1%[9.26 µM]	-41.3%
COc1ccc(-c2nc(-c3ccncc3)no2)cc1OC	u	u	9.53µM*	u	16.4µM*	26.0%
COc1ccc(NC(=O)CNc2cccc(S(=O)(=O)N3CCCCCC3)c2)c([N+](=O)[O-])c1	10.0%	x	3.3%	-1.8%	-13.4%	-5.7%
COc1ccc(/C=N/N(C)c2cc(=O)n(C)c(=O)[nH]2)cc1OC	u	9.6%	16.9µM*	-0.4%	u	4.8%
O=C(Nc1ccc(N2CCOCC2)c(Cl)c1)c1cccc(F)c1	u	10µM*	4.26µM*	1.12µM*	2.31µM*	1.58µM*
O=C(CN1CCCC1)Nc1ccc(NC(=O)Nc2ccccc2Cl)cc1	u	18.6%	21.3µM*	15.6%	u	19.1%
COc1ccc(-c2cc(=O)c3c(O)cc(O)cc3o2)cc1	u	u	1.9µM*	u	u	3.16µM*
COc1cccc(NC(=O)CN(C)C(=O)C2=COCCO2)c1	13.2%	x	4.4%	-1.4%	0.8%	-1.8%
Cn1c(SCC(=O)c2ccccc2)nnc1-c1cccc(N)c1	u	16.6%	23.9µM*	25.4%	u	u
COc1ccc(S(=O)(=O)N2CCCCCC2)cc1C(=O)N(C)Cc1ccco1	9.6%	x	-12.8%	1.3%	17.0%	0.0%
CCn1c(SCC(=O)N2CCC(C)CC2)nnc1-c1ccccc1O	x	x	-2.5%	x	x	x
Cc1ccc(C(=O)/C=C/c2ccc3c(c2)OCCO3)c(O)c1	u	x	1.07µM*	u	u	3.55µM*
O=C(Cn1ncc2c3ccccc3n(Cc3cccc(Cl)c3)c2c1=O)NCCCN1CCCCC1	x	7.5%	-2.5%	x	x	x
COc1ccc(NC(=O)Nc2ncccc2C)cc1	u	11.2µM*	10.7µM*	u	u	u
C=CCn1c(/N=C/c2ccc(OC)cc2)nc2ccccc21	-6.5%	x	0.426µM*	-5.0%	-2.2%	-2.4%
CCC(C)OC(=O)n1ccc(C(=O)Nc2nccs2)n1 (configuration not stated)	u	41.0%	16.9µM*	0.2%	7.5%	3.7%
CCOC(=O)c1cnc2c(C)cc(C)cc2c1NCCc1ccc(OC)c(OC)c1	x	-5.2%	-16.7%	x	x	x
SMILES	ELG1 DNA repair	SMN2 splice enh	FLuc modulator	NPC1 prom act	ELG1 genotoxic	Rab9 prom act
CCOC(=O)c1sc(NC(C)=O)nc1C	1.4%	9.5%	1.8%	-0.2%	3.5%	-9.3%
Cn1c(SCC(=O)Nc2nnc(-c3ccccc3)o2)nnc1C1CC1	19.3%	x	13.5µM*	1.2%	1.2%	0.3%
N[C@H](C(=O)O)c1ccc(C(=O)O)cc1	x	-10.8%	x	x	x	x
COc1ccc(-c2csc(NC(=O)COc3ccc(N(C)S(=O)(=O)c4ccc(C)cc4)cc3)n2)cc1	7.31µM*	-15.8%[1.84 µM]	-10.8%	6.4%	-4.3%	-0.2%
COc1ccc(CC(=O)NCC2CCCN(Cc3ccccc3Cl)C2)cc1 (configuration not stated)	0.5%	x	-1.8%	2.3%	-0.9%	-0.3%
O=C(c1ccc(Cl)cc1)c1coc2ccc(O)cc12	u	-13.7%	3.79µM*	u	12.6%	u
O=C(N/N=C\c1coc2ccccc2c1=O)c1ccco1	-3.0%	x	-27.5%	-6.4%	-8.5%	-2.1%
O=C(/C=C/c1cccs1)c1ccc(Br)cc1	u	2.1%	4.78µM*	-4.4%	8.2%	5.5%
COc1cccc(OC(=O)CSc2nnc(-c3ccccc3OC)o2)c1	x	x	-5.4%	x	x	x
Cc1ccc(COc2ccccc2-c2cc(C(=O)N/N=C/c3cccnc3)[nH]n2)cc1	23.1µM*	x	-6.5%	-27.1%	-15.1%	-21.3%
CCOC(=O)c1sc(NC(=O)c2ccc(OC)cc2)nc1C	u	28.0%	u	-38.8%	u	0.8%
FC(F)(F)c1cnc(-c2cnc(-c3cccnc3)nc2)c(Cl)c1	u	12.6µM*	u	2.51µM*	u	3.98µM*
CCCN(CCC)C(=O)Cn1c(=O)n(-c2cccc(OC)c2)c(=O)c2c3c(sc21)CCCC3	x	-2.1%	3.5%	x	x	x
O=C(c1cc(-c2cccc(Cl)c2)on1)N1CCN(c2ccc(F)cc2)CC1	14.5%	x	1.3%	-3.6%	21.6%	-1.0%
Cc1noc(NS(=O)(=O)c2ccc(NS(=O)(=O)c3ccc(Cl)cc3)cc2)c1C	15.7%	x	x	x	0.7%	x
Cc1ccc(/C=N/NC(=O)CSc2nnc(-c3ccc(Cl)cc3)n2-c2ccccc2)o1	u	x	4.9%	-1.8%	-7.7%	-2.6%
CC(=Nc1ccccc1O)c1sc2ccccc2c1O	u	x	9.53µM*	5.7%	u	u
CC(C)c1ccc(COC(=O)CN2C(=O)NC3(CCCCC3C)C2=O)cc1 (configuration not stated)	-26.0%	x	1.5%	-11.7%	-2.9%	-1.7%

High-throughput results from PubChem.
